Source: PubChem BioAssay (National Center for Advancing Translational Sciences (NCATS))
D1 agonist: activates the human D1 dopamine receptor; P21728; HEK293 T-REx D1 cells, calcium flux, agonist mode; activation, % at 2 µM; 360,000 tested, 1% active; AID 504660; also: 0% is about no effect
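Tetracycline-induced HEK293 TREx D1 cells, force-coupled to calcium signalling, were dye-loaded with a no-wash calcium kit. Compound was pin-added after a 10 s baseline. Fluorescence was read kinetically at 1 cycle/s for 180 s, with calcium rises flagged as agonism.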
TRHR PAM: allosterically enhances the human TRH receptor; 360,000 tested, 0.66% active; enhancement, % at 2 µM; P34981; TRHR cells, fluo-8 calcium fluorescence, EC20 TRH enhancement; in the data active = enhancement above about 30%; also: 0% is about no effect
Target sequence (P34981 whole entry, looked up): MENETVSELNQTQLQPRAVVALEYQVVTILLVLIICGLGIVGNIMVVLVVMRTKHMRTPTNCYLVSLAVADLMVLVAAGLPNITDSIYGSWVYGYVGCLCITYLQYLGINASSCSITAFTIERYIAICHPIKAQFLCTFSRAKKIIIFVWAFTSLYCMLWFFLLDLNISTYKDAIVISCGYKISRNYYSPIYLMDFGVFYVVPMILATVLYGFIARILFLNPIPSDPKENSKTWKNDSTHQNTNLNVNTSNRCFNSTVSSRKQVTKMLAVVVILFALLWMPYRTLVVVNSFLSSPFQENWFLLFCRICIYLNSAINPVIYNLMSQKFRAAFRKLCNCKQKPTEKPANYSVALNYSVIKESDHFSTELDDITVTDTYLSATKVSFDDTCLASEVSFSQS
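Enhancer read-out: after compound pinning and an initial kinetic agonist-mode read, an EC20 of TRH (10 nM final) was injected and fluo-8 calcium signal (Ex 480/Em 530) followed at 1 s/cycle for 100 cycles in TRHR-expressing cells.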
D1 antag: human D1 dopamine receptor antagonism; P21728; HEK293 TREx D1 cells, calcium flux, dopamine EC80; hits give low values; activity change, negative = inhibition, % at 10 µM; 360,000 tested, 3.2% active; in the data active = activity change below about -30%; also: % is scaled to controls: 0 for no effect and ±100 for the full control effect
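Antagonism measured as reduced calcium response to an EC80 dopamine addition following 180 s compound pre-read; cells were inducible HEK293 Trex D1 plated overnight at 30 C, read kinetically at 1 cycle/sec.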
D1 PAM: human D1 dopamine receptor positive modulation; P21728; HEK293 TREx D1 cells, calcium flux, dopamine EC20 potentiation; potentiation, % at 10 µM; 360,000 tested, 0.036% active; in the data active = potentiation above about 30%; also: 0% is about no effect
TRHR agonist: agonists of human TRH receptor; TRHR cells, calcium flux fluo-8, FDSS agonist mode; activation, % at 2 µM; 360,000 tested, 0.18% active; also: 0% is about no effect
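Fluo-8-loaded TRHR cells; 10 s baseline, compound added, kinetic Ca2+ fluorescence read 1/s, agonist mode.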
Glioma ERSR ind: induces the endoplasmic reticulum stress response in human glioma cells. U87-MG GRP78 promoter luciferase reporter, 16 h. Potency, µM, inactives show at the top dose activation, hits mostly activators. 420,000 tested, 0.02% active; active = well fitted activation curve with a large enough effect; also: potency is read from the fitted curve at half-maximal effect; series mostly up to about 76 µM; % of control where 0% means no effect; nearly all actives have a fitted effect of over 35% in size
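Stably transfected U87-MG glioma cells carrying a GRP78-based luciferase sensor; 16 h compound incubation. Luminescence end-point read 10 min after Bright-Glo addition at room temperature.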
* hit, by the source's call; ? = inconclusive; / = no result given; ! = repeats disagree. Compounds with a hit are over-represented: about 4% of the library has one in this group of screens. Rule as the data show it, unless noted: active = activation above about 30%; inactive = the rest.

SMILES | D1 agonist | TRHR PAM | D1 antag | D1 PAM | TRHR agonist | Glioma ERSR ind
COc1cc(=O)n2c(c1C(=O)NCc1ccco1)CCN(Cc1c(F)cccc1F)CC2 | / | / | / | / | / | -3.1%
Cc1onc(-c2ccccc2Cl)c1C(=O)Nc1nnc(-c2cccc([N+](=O)[O-])c2)s1 | 41.2* | 3.7 | 39.3 | 14.6 | -0.6 | 4.5%
CCOc1ccc(C(=O)NCCc2sc(-c3ccc(OC)c(OC)c3)nc2C)cc1 | 1.4 | -2.4 | -6.0 | -4.0 | -1.3 | 0.5%
CCOc1ncccc1C(=O)OCC(=O)Nc1cc(S(=O)(=O)N2CCOCC2)ccc1C | 8.2 | -17.3 | -20.2 | -3.0 | -3.3 | -5.4%
Cn1c(=O)c(/C=C/c2ccc(F)cc2)nc2ccccc21 | -0.3 | -9.5 | -1.6 | -2.9 | 4.8 | -0.1%
Cc1ccc(CN2[C@H](C)[C@H](c3ccccc3)OCCS2(=O)=O)cc1 | / | / | / | / | / | -0.6%
COc1ccc(C(=O)N2CCCC(c3nc(SCc4ccccn4)ncc3C)C2)cc1F (configuration not stated) | / | / | / | / | / | -0.4%
CC1CCCN(CC(=O)N2c3ccccc3Sc3ccccc32)C1 (configuration not stated) | 8.8 | 36.4* | 9.1 | -3.3 | 0.2 | -3.4%
COc1ccc(C(=O)NC2CC3CCCC(C2)N3Cc2ccccc2)cc1 (configuration not stated) | 1.9 | 4.1 | -48.8* | -12.3 | 0.1 | -0.4%
Cc1ccc(OC(=O)C2c3ccccc3Oc3ccccc32)cc1C | 31.7* | 2.5 | -12.0 | -3.6 | 0.2 | -3.5%
O=C(CCl)Nc1ccccc1C(=O)NCc1ccccc1 | 2.8 | 33.5* | -18.2 | -6.8 | -0.3 | -14.0%
FC(F)(F)c1cccc(-c2nc3nc(Cl)c(Cl)nc3[nH]2)c1 | 32.9* | -14.5 | -35.2* | -7.7 | 6.9 | 3.2%
CCOc1cccc(C(=O)NC(=S)Nc2ccc(N3CCN(CC)CC3)cc2)c1 | 18.7 | 1.1 | -44.4* | -12.7 | -0.1 | 0.3%
CCN(Cc1ccccc1)C(=O)CN1C(=O)NC(CC)(c2ccc(F)cc2)C1=O (configuration not stated) | 6.1 | 31.0* | 9.8 | -14.7 | 0.2 | 1.7%
Cc1cc(/C=C2/C(=N)N3C(=NC2=O)SN=C3S(C)(=O)=O)c(C)n1-c1ccccc1F | 4.1 | -0.6 | -20.9 | -9.2 | -2.2 | 3.7%
COc1cccc(/C=C(\C#N)c2nc3ccc(C)cc3[nH]2)c1 | -0.6 | -3.1 | -7.2 | -1.6 | -0.6 | 5.2%
CN(C)c1ccc(/C=C2\C=Nc3ccccc32)cc1 | / | / | / | / | / | 1.3%
CCC1=C(c2cc(OC)c(OC)c(OC)c2)C2(CCCC2)C(=O)O1 | 4.6 | 3.9 | 0.9 | 2.3 | -0.5 | -3.8%
Cc1[nH]c(=O)c(C#N)c(C)c1Cc1ccc(Cl)cc1Cl | 0.3 | -0.1 | -62.1* | 5.7 | -1.5 | -3.5%
COc1cc(/C=C/c2ccnc3ccccc23)ccc1N(C)C | / | / | / | / | / | 2.0%
CCOC(=O)c1ccc(NC(=O)c2nc(S(=O)(=O)Cc3ccccc3)ncc2Cl)cc1 | 0.8 | -9.9 | -45.2* | -7.7 | 0.2 | -13.1%
O=C(COc1ccc(Cl)cc1)NCc1nnc(SCC(=O)Nc2ccc(F)cc2F)o1 | 2.4 | -2.2 | -6.0 | -3.3 | 0.4 | -1.1%
Cc1onc(-c2ccccc2Cl)c1C(=O)Nc1ccc(N2CCOCC2)cc1 | 0.8 | 0.9 | -46.2* | -5.8 | 1.0 | -2.6%
COC(=O)c1c(-c2cccs2)csc1NC(=O)c1cc(OC)c(OC)c(OC)c1 | 0.4 | -4.1 | -66.4* | 0.3 | 0.9 | -4.5%
CC(C)Cn1cnc2c(SCCc3ccccc3)nc(N)nc21 | / | / | / | / | / | 3.7%
SMILES | D1 agonist | TRHR PAM | D1 antag | D1 PAM | TRHR agonist | Glioma ERSR ind
Cc1ccc(/C=N/N2CCCCC2)o1 | 2.9 | 0.5 | 5.6 | -1.3 | 0.5 | 1.6%
Cc1ccc(C)c(NS(=O)(=O)c2cc(C(=O)Nc3ccccc3-c3ccccc3)ccc2Cl)c1 | 4.9 | -4.0 | 7.3 | 6.9 | 1.4 | -1.5%
CNCCCCCCCCSc1nc(C(C)C)ccc1C(=O)c1cccs1 | / | / | / | / | / | -9.9%
COc1ccc(OC)c(C2C=C(c3ccc(C)c(C)c3)Nc3nnnn32)c1 (configuration not stated) | 2.2 | 0.6 | -1.2 | 2.8 | 0.3 | -0.7%
N#Cc1c(Cl)nc(SCc2ccccc2)nc1-c1ccccc1 | 1.5 | 2.9 | -32.2* | -5.7 | -0.1 | /
CC(C)NS(=O)(=O)c1ccc(NC(=O)C(C)Oc2ccc(C(=O)c3ccccc3)cc2)cc1 (configuration not stated) | 136.0* | -9.3 | -15.8 | 2.7 | 17.1 | ?
Cc1ccc(S(=O)(=O)/C(C#N)=C/c2c(N3CCC(C(N)=O)CC3)nc3c(C)cccn3c2=O)cc1 | 10.7 | -1.7 | -46.6* | -1.5 | -0.3 | -1.4%
O=C(NCc1ccco1)c1ccc2c(c1)N(Cc1ccccc1)CCS2 | 4.3 | -2.5 | -13.7 | -10.2 | -0.1 | -4.4%
COc1ccc(NC(=S)NCc2cccnc2)cc1OC | 0.3 | 1.8 | 5.6 | -2.7 | 0.4 | -3.6%
CCn1c(COc2ccc(OC)cc2)nc2ccccc21 | 3.6 | 0.6 | -16.9 | -6.5 | -0.2 | -0.7%
O=c1c2ccccc2nc(/C=C/c2c[nH]c3ccccc23)n1-c1ccc([N+](=O)[O-])cc1 | -0.3 | -3.2 | -13.5 | -2.4 | -0.1 | -0.9%
CCOC(=O)C1(CC2CCCCO2)CCN(S(=O)(=O)c2ccsc2)CC1 (configuration not stated) | -0.2 | -6.1 | -19.5 | -5.3 | -1.5 | -3.5%
COc1cccc(CN(C(=O)COc2ccc(Cl)cc2)C2CCS(=O)(=O)C2)c1 (configuration not stated) | 4.9 | 4.3 | 7.1 | -13.7 | -0.1 | -2.5%
CC(C)=NNc1cnnc2ccc([N+](=O)[O-])cc12 | / | / | / | / | / | -1.2%
COCCn1c(SCC(=O)c2ccccc2)nc2c(c1=O)SC(C)C2 (configuration not stated) | 1.6 | -1.2 | -1.8 | -4.6 | -1.6 | 0.5%
O=C(Nc1cccc(-c2ccc3nncn3n2)c1)C(F)(F)F | 2.8 | -1.8 | -18.3 | 2.1 | -0.5 | -6.4%
CCCSc1nnc(NC(=O)c2nc(SC)ncc2Cl)s1 | 0.4 | -0.5 | -35.7* | -3.6 | -0.1 | -4.3%
Nc1ncnc2c1ncn2[C@@H]1O[C@H](CNC(=O)[C@@H]2CCN2)[C@@H](O)[C@H]1O | / | / | / | / | / | -4.4%
CCc1nnc(NC(=O)Cc2ccc(S(=O)(=O)N3CCCCC3)cc2)s1 | 13.6 | -3.8 | -32.4* | / | 0.3 | -0.2%
COc1ccc(C(=O)Nc2cccc(C(=O)N/N=C/c3ccc(OC)cc3OC)c2)cc1 | 1.5 | -4.4 | -48.0* | -8.2 | 0.1 | -15.5%
